Measured values taken from PMC7862700, “An all-to-all approach to the identification of sequence-specific readers for epigenetic DNA modifications on cytosine”.

What was measured:
Experiment in all cases: DAPPL (digital affinity profiling via proximity ligation, sequencing); 10 mM Tris-HCl pH 7.5, 50 mM NaCl, 1 mM DTT, 4% glycerol, room temperature, 30 min; GST-TFs on glutathione beads, 16-mer random dsDNA library, 0.1% formaldehyde crosslink after washing; high values mean tight binding
FLI1 = molecular target: T1, FLI1 (Homo sapiens, UniProt Q01543 1-452); conditions: protein: recombinant; tags: N-terminal GST; dsDNA, one strand shown
T1 sequence: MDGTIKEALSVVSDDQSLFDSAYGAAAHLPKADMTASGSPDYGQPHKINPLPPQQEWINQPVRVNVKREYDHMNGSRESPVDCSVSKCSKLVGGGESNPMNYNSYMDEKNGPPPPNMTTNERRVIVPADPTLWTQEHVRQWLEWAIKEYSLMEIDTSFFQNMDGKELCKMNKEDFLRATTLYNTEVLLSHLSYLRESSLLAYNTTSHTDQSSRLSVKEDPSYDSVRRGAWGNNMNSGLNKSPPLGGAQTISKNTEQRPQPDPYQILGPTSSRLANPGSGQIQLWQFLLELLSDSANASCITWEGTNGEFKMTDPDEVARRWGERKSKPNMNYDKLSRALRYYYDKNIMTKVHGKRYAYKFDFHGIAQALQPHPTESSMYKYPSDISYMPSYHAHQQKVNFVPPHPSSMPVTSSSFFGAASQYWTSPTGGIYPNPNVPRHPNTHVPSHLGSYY
In short: (§1)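 Beads coated with glutathione captured GST-fused human transcription factors that had been expressed in yeast, and the factors were then given DNA barcodes and pooled with a tag-only sample. The pools were incubated with 200 nmole of a random double-stranded 16-mer DNA library in Tris/NaCl/DTT/glycerol buffer for 30 min at room temperature, washed, crosslinked with 0.1% formaldehyde and proximity-ligated with BsaI/T4 ligase at 37 °C for 1 h. PCR amplification and Illumina NextSeq500 sequencing came last. Binding signal is each hexamer's read frequency for a factor divided by its frequency for the tag-only sample.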

ELK1 = molecular target: T2, ELK1 (Homo sapiens, UniProt P19419 1-428); conditions: protein: recombinant; tags: N-terminal GST; dsDNA, one strand shown
T2 sequence: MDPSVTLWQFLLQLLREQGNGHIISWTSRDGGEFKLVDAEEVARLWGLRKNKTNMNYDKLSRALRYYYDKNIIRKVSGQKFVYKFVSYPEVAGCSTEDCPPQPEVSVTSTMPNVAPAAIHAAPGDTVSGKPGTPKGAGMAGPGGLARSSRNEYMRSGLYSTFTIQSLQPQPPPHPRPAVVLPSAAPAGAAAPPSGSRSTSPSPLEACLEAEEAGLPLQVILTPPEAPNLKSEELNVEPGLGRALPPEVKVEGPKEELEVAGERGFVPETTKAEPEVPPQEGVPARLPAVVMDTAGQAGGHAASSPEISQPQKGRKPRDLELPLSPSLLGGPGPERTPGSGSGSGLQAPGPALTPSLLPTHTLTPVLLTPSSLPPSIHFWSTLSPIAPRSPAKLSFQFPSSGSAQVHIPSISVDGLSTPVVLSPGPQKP
In short: as §1

GABPA = molecular target: T3, GABPA (Homo sapiens, UniProt Q06546 1-454); conditions: protein: recombinant; tags: N-terminal GST; dsDNA, one strand shown
T3 sequence: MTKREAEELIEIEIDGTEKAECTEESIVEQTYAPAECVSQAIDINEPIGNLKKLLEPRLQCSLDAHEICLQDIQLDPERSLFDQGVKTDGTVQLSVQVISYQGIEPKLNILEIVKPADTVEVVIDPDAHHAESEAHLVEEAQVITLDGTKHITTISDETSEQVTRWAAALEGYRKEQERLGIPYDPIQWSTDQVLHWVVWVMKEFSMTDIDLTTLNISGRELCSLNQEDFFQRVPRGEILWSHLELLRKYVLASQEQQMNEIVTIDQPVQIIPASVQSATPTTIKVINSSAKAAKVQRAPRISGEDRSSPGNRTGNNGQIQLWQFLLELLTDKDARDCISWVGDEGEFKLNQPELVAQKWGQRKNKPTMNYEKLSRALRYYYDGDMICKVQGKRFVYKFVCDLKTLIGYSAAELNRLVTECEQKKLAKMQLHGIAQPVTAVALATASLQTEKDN
In short: as §1

ERG = molecular target: T4, ERG (Homo sapiens, UniProt P11308 1-479); conditions: protein: recombinant; tags: N-terminal GST; dsDNA, one strand shown
T4 sequence: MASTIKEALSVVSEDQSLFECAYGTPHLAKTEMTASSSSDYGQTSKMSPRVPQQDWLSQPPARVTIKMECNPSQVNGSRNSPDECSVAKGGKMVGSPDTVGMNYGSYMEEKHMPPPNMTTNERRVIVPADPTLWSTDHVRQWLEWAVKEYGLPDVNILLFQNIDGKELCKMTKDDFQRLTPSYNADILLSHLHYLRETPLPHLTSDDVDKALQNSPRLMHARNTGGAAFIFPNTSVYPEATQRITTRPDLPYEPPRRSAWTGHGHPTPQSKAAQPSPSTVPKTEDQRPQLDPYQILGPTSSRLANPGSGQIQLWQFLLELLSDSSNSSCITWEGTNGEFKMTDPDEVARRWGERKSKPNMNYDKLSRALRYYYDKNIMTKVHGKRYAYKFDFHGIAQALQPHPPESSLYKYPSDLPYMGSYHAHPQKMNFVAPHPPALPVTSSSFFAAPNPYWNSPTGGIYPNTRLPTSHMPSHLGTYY
In short: as §1

ELF1 = ELF1 (Homo sapiens, UniProt P32519 1-619); conditions: protein: recombinant; tags: N-terminal GST; dsDNA, one strand shown
Chain of ELF1 (P32519 whole entry): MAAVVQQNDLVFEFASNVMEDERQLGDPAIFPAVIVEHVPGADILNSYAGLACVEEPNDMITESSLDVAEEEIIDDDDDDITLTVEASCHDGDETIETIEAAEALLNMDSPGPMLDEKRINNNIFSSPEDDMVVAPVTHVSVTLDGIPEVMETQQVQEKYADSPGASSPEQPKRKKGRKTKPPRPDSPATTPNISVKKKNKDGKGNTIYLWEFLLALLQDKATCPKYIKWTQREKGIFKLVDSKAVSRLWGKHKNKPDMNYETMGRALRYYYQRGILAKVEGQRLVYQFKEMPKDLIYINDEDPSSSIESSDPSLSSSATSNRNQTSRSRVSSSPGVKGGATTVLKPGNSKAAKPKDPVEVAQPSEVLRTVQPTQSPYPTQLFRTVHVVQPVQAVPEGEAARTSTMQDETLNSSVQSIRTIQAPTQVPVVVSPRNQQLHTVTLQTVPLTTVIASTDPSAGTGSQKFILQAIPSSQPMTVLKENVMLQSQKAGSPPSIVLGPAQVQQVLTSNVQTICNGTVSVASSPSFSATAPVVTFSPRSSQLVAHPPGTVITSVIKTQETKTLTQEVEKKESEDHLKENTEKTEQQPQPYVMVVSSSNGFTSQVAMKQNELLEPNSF
In short: as §1

EHF = molecular target: T5, EHF (Homo sapiens, UniProt Q9NZC4 1-300); conditions: protein: recombinant; tags: N-terminal GST; dsDNA, one strand shown
T5 sequence: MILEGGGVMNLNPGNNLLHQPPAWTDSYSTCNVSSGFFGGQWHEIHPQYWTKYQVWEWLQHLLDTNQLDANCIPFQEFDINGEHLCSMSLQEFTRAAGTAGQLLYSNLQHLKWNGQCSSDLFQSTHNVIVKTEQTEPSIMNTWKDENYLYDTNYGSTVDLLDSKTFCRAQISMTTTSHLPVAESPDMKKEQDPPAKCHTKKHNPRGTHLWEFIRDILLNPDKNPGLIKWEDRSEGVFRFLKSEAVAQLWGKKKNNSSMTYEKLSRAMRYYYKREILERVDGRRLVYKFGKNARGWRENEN
In short: as §1

SPI1 = SPI1 (Homo sapiens, UniProt P17947 1-270); conditions: protein: recombinant; tags: N-terminal GST; dsDNA, one strand shown
In short: as §1

SPIB = SPIB (Homo sapiens, UniProt Q01892 1-262); conditions: protein: recombinant; tags: N-terminal GST; dsDNA, one strand shown
Chain of SPIB (Q01892 whole entry): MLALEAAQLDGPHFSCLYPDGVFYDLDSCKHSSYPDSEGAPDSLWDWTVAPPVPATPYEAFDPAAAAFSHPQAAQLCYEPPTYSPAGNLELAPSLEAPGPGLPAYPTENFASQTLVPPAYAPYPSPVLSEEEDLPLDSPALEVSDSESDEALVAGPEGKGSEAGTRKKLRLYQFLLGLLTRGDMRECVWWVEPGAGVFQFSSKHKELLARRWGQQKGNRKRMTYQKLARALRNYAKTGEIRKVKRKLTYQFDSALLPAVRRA
In short: as §1

ELK3 = molecular target: T6, ELK3 (Homo sapiens, UniProt P41970 1-407); conditions: protein: recombinant; tags: N-terminal GST; dsDNA, one strand shown
T6 sequence: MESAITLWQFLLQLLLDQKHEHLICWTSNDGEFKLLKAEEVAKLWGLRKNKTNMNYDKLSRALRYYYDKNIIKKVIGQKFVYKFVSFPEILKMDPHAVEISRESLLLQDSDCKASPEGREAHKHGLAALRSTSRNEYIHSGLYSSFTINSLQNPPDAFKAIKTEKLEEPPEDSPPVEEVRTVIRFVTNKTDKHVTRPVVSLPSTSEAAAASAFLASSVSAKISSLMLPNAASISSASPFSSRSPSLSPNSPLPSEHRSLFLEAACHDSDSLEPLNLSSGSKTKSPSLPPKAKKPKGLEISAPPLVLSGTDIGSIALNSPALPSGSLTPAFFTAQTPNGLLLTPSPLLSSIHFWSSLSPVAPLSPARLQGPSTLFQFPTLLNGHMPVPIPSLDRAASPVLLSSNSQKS
In short: as §1

FEV = molecular target: T7, FEV (Homo sapiens, UniProt Q99581 1-238); conditions: protein: recombinant; tags: N-terminal GST; dsDNA, one strand shown
T7 sequence: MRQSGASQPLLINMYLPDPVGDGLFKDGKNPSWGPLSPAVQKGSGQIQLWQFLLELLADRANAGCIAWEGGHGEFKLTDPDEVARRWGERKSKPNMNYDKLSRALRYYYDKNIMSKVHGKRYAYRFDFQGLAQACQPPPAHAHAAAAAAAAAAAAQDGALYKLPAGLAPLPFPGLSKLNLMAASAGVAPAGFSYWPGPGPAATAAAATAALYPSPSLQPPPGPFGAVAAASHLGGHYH
In short: as §1

ETV5 = ETV5 (Homo sapiens, UniProt P41161 1-510); conditions: protein: recombinant; tags: N-terminal GST; dsDNA, one strand shown
Chain of ETV5 (P41161 whole entry): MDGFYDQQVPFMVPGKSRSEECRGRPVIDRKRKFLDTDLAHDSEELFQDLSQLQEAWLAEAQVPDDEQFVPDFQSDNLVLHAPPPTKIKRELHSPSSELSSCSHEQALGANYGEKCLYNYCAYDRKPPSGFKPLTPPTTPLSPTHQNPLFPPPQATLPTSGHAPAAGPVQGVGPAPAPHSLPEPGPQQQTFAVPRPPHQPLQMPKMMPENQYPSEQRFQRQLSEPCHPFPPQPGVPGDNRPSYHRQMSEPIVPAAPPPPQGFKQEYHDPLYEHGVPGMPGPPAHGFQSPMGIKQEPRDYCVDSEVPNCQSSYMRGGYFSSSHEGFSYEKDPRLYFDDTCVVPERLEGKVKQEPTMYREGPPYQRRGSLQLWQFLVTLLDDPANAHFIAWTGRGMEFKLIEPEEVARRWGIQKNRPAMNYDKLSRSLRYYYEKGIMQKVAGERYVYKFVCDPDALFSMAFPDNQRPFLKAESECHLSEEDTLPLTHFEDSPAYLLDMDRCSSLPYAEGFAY
In short: as §1

HSF1 = HSF1 (Homo sapiens, UniProt Q00613 1-529); conditions: protein: recombinant; tags: N-terminal GST; chain copies: 3; dsDNA, one strand shown
Chain of HSF1 (Q00613 whole entry): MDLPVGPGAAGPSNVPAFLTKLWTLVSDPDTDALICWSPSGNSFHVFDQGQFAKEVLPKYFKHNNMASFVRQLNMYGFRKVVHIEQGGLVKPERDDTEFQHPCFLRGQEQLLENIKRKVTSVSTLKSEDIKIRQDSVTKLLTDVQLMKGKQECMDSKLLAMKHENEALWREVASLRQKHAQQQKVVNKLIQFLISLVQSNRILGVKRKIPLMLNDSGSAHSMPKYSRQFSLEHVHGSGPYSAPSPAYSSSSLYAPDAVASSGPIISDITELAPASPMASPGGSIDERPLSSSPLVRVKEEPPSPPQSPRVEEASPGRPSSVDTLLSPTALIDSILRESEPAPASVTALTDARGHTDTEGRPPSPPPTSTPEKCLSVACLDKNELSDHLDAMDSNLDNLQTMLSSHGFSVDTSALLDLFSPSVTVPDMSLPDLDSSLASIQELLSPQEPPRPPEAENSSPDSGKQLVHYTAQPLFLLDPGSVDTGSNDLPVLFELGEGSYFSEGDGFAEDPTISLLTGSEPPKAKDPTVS
In short: as §1

SPIC = molecular target: T8, SPIC (Homo sapiens, UniProt Q8N5J4 1-248); conditions: protein: recombinant; tags: N-terminal GST; dsDNA, one strand shown
T8 sequence: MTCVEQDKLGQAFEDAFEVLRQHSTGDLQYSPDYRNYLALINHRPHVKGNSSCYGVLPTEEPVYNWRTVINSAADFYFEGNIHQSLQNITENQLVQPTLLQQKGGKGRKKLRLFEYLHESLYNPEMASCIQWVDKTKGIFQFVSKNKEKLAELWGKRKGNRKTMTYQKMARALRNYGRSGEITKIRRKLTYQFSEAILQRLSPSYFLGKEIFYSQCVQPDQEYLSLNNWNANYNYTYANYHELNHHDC
In short: as §1

ELF4 = ELF4 (Homo sapiens, UniProt Q99607 1-663); conditions: protein: recombinant; tags: N-terminal GST; dsDNA, one strand shown
Chain of ELF4 (Q99607 whole entry): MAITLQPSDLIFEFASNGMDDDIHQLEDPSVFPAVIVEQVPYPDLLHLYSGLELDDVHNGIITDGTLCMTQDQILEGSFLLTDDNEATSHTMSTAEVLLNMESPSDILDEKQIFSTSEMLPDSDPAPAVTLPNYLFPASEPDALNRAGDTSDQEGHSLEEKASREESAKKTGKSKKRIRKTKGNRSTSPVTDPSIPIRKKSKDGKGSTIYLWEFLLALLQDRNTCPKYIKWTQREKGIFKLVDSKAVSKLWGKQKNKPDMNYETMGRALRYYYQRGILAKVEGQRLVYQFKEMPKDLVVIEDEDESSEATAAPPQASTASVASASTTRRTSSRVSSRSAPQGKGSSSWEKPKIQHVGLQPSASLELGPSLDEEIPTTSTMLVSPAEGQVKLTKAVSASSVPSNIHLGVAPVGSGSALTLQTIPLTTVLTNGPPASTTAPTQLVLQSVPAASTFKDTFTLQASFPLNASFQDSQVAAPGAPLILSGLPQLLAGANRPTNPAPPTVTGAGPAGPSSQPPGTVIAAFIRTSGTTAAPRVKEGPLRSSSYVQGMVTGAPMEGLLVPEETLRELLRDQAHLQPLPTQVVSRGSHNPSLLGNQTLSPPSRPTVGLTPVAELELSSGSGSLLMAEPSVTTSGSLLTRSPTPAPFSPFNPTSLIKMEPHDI
In short: as §1

ELK4 = molecular target: T9, ELK4 (Homo sapiens, UniProt P28324-2 1-405); conditions: protein: recombinant; tags: N-terminal GST; dsDNA, one strand shown
T9 sequence: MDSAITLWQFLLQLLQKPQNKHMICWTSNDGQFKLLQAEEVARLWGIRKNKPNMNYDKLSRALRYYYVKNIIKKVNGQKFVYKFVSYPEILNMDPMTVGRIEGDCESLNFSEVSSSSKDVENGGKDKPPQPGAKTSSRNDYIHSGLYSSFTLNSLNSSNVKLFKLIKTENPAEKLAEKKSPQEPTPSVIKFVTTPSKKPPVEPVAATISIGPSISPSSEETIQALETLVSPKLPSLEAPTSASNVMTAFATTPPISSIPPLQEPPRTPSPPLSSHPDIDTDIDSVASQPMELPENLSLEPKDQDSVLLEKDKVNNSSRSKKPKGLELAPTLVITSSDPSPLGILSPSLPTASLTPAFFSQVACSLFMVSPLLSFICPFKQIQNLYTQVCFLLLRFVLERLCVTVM
In short: as §1

ETV2 = molecular target: T10, ETV2 (Homo sapiens, UniProt O00321 1-342); conditions: protein: recombinant; tags: N-terminal GST; dsDNA, one strand shown
T10 sequence: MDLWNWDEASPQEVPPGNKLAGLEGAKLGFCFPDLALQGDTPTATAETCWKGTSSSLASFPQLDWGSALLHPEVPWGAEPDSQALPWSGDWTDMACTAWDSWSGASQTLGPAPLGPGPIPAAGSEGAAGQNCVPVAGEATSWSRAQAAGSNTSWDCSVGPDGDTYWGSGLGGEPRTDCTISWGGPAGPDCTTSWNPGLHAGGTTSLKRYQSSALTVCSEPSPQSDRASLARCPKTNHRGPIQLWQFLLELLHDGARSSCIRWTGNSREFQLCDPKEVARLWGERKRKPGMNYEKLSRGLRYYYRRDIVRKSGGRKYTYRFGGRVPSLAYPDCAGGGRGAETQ
In short: as §1

ELF3 = molecular target: T11, ELF3 (Homo sapiens, UniProt P78545 1-371); conditions: protein: recombinant; tags: N-terminal GST; dsDNA, one strand shown
T11 sequence: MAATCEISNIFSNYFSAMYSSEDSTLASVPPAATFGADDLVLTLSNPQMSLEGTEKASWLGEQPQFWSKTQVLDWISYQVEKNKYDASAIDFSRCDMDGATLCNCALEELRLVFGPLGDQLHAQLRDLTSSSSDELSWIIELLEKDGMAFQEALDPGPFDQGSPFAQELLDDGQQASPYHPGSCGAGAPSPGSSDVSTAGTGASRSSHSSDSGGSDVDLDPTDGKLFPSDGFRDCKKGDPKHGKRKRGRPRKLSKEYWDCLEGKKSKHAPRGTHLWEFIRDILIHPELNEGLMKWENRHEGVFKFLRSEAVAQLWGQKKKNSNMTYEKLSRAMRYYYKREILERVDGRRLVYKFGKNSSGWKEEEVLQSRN
In short: as §1

CRX = CRX (Homo sapiens, UniProt O43186 1-299); conditions: protein: recombinant; tags: N-terminal GST; dsDNA, one strand shown
Chain of CRX (O43186 whole entry): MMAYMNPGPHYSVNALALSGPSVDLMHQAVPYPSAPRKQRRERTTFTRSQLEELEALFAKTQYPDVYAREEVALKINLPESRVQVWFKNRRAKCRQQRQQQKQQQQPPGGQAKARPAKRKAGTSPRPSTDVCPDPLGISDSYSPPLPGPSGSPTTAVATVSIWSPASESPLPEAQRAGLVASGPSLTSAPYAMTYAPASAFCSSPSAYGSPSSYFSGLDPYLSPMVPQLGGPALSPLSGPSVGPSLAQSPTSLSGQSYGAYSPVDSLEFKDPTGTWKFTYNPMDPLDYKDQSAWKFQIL
In short: as §1

ETV1 = ETV1 (Homo sapiens, UniProt P50549 1-477); conditions: protein: recombinant; tags: N-terminal GST; dsDNA, one strand shown
Chain of ETV1 (P50549 whole entry): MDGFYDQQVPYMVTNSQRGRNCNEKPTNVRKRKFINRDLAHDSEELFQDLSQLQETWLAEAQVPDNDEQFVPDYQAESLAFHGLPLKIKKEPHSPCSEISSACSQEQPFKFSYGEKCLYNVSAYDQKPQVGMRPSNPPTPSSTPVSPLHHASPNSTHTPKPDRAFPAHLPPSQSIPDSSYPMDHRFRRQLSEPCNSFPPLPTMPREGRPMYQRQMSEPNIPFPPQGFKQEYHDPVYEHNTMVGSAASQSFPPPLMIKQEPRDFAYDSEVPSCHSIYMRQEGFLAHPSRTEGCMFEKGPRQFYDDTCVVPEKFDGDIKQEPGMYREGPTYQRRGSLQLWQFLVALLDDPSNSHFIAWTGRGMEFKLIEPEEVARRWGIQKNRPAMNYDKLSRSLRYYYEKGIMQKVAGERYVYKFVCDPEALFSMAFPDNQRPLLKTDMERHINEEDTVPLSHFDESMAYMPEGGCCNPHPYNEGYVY
In short: as §1

Sequence: CCCGCC
- binding signal (FLI1): 1.46 fold enrichment (6-mer frequency, TF over GST control)
- binding signal (ELK1): 1.75 fold enrichment (6-mer frequency, TF over GST control)
- binding signal (GABPA): 1.57 fold enrichment (6-mer frequency, TF over GST control)
- binding signal (ERG): 1.5 fold enrichment (6-mer frequency, TF over GST control)
- binding signal (ELF1): 1.58 fold enrichment (6-mer frequency, TF over GST control)
- binding signal (EHF): 1.53 fold enrichment (6-mer frequency, TF over GST control)
- binding signal (SPI1): 1.44 fold enrichment (6-mer frequency, TF over GST control)
- binding signal (SPIB): 1.31 fold enrichment (6-mer frequency, TF over GST control)
- binding signal (ELK3): 1.63 fold enrichment (6-mer frequency, TF over GST control)
- binding signal (FEV): 1.5 fold enrichment (6-mer frequency, TF over GST control)
- binding signal (ETV5): 1.31 fold enrichment (6-mer frequency, TF over GST control)
- binding signal (HSF1): 1.17 fold enrichment (6-mer frequency, TF over GST control)
- binding signal (SPIC): 1.67 fold enrichment (6-mer frequency, TF over GST control)
- binding signal (ELF4): 1.66 fold enrichment (6-mer frequency, TF over GST control)
- binding signal (ELK4): 1.43 fold enrichment (6-mer frequency, TF over GST control)
- binding signal (ETV2): 1.6 fold enrichment (6-mer frequency, TF over GST control)
- binding signal (ELF3): 1.45 fold enrichment (6-mer frequency, TF over GST control)
- binding signal (CRX): 1.21 fold enrichment (6-mer frequency, TF over GST control)
- binding signal (ETV1): 1.5 fold enrichment (6-mer frequency, TF over GST control)
